Measured values taken from PubChem BioAssay (NCI).
The panel holds about 83,000 compounds, 20% with a hit somewhere; the sample as a whole holds those more often.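 Testing used 96-well plates and a 48-hour single-concentration exposure. Example: -40 means 40% of the starting cells died.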 The source made the active and inactive calls. How the source made its calls: active means growth percent below 10; inactive means the rest.

Key:
Test in all cases: NCI-60 one-dose screen, 48 h (100 = growth as untreated, 0 = no growth, -100 = all killed)
NCI-H23 lung = details: 10 µM unless noted
NCI-H322M lung = details: 10 µM unless noted
HOP-62 NSCLC = details: 10 µM unless noted
NCI-H460 lung = details: 10 µM unless noted
NCI-H522 lung = details: 10 µM
A549/ATCC NSCLC = details: 10 µM unless noted
786-0 renal = details: 10 µM unless noted
COLO 205 colon = details: 10 µM unless noted

Measured: growth

CN1CCC(OC2c3ccccc3CCc3ccccc32)CC1
inactive: NCI-H23 lung 94.6% | NCI-H322M lung 92.8% | HOP-62 NSCLC 93.8% | NCI-H460 lung 106% | NCI-H522 lung 96.7% | A549/ATCC NSCLC 96.2% | 786-0 renal 103% | COLO 205 colon 99.1%

CCCN(CCC)c1ccc(/C=C/c2ccc3cc(OCC)ccc3n2)cc1
inactive: NCI-H23 lung 83.8% | NCI-H322M lung 105% | HOP-62 NSCLC 125% | NCI-H460 lung 95.1% | NCI-H522 lung 76.8% | A549/ATCC NSCLC 87.4% | 786-0 renal 91.1% | COLO 205 colon 112%

Cc1ccc(-c2nnc(COc3ccc(-c4nnc(N)s4)cc3)o2)cc1
inactive: NCI-H23 lung 79.4% | NCI-H322M lung 95.9% | HOP-62 NSCLC 113% | NCI-H460 lung 93% | NCI-H522 lung 73.9% | A549/ATCC NSCLC 105% | 786-0 renal 96.9% | COLO 205 colon 92.8%

Oc1ccc(Cl)cc1CNc1nc2ccccc2[nH]1
inactive: NCI-H23 lung 65.2% | NCI-H322M lung 101% | HOP-62 NSCLC 82.7% | NCI-H522 lung 62% | 786-0 renal 60.7% | COLO 205 colon 65.1%
active: NCI-H460 lung -33.9% | A549/ATCC NSCLC -14.1%

COc1cc(CNCCCN2C(=O)c3ccc4c5c(ccc(c35)C2=O)C(=O)N(CCCNCc2cc(OC)c(OC)c(OC)c2)C4=O)cc(OC)c1OC
active: NCI-H23 lung -74.8% | NCI-H322M lung -24.2% | HOP-62 NSCLC -81.4% | NCI-H460 lung -75% | NCI-H522 lung -80.7% | A549/ATCC NSCLC -84.8% | 786-0 renal -30% | COLO 205 colon -92.6%

CCN1CCN(c2nc3ccccc3c3c(=O)c4cc(F)ccc4sc23)CC1
inactive: NCI-H23 lung 85.6% | NCI-H322M lung 81.2% | HOP-62 NSCLC 73.2% | NCI-H460 lung 38.5% | NCI-H522 lung 76.7% | A549/ATCC NSCLC 58.4% | 786-0 renal 60.6%

COC(=O)c1c2c(c(C)[n+]([O-])c1C)C(=O)C=C(NCc1ccc(F)cc1)C2=O
active: NCI-H23 lung -46.2% | NCI-H322M lung -6.43% | HOP-62 NSCLC -6.11% | NCI-H460 lung -0.65% | NCI-H522 lung -15.1% | A549/ATCC NSCLC -22.7% | 786-0 renal 5.86%

O=C1c2[nH]cc(CN[C@@H]3CCCN3)c2C(=O)c2c1c(O)c1ccccc1c2O
active: NCI-H23 lung -53.7% | NCI-H322M lung -95% | HOP-62 NSCLC -100% | NCI-H460 lung -92.6% | NCI-H522 lung -85.1% | A549/ATCC NSCLC -93.1% | 786-0 renal -83.1% | COLO 205 colon -79.8%

COc1ccc(Cn2c(Br)c3c(c2-c2cc(OC)c(OC)c(OC)c2)CCc2sc(N)nc2-3)cc1
inactive: NCI-H23 lung 38.1% | NCI-H322M lung 46% | HOP-62 NSCLC 41.4% | A549/ATCC NSCLC 19% | 786-0 renal 40.2%
active: NCI-H460 lung 7.43% | NCI-H522 lung -11.4% | COLO 205 colon -10.6%
